The campaign covered roughly 48,000 compounds. About 13,000 (27%) showed an effect of 50% or more. Some of the results follow.

The test system of this assay is Wolbachia pipientis. Put plainly: Anti-Wolbachia Cell-Based Screen. Further details: scale not given: in the data most compounds retested in dose-response had high values. Conditions: 5 µM. The format is functional.
For the compound `O=C(NC1CCc2c(ccc(=O)n2CC2CC2)C1)c1ccsc1` (stereo not given), the “Percent Effect” value was 1.111%.

Turning to `CC(O)CN1CCN(C(=O)c2cnn(-c3ccc(Cl)cc3)c2)CC1` (stereo not given), the “Percent Effect” value was determined as -6.081%. Turning to `Cc1nc(CCCNC(=O)C2CC(=O)N(C3CCCC3)C2)sc1C` (stereo not given), the “Percent Effect” value was -46.61%. In the case of `CC(=O)N1CC2(CCN(Cc3ccc(Cl)cc3)C2)Cc2ccccc21` (stereo not given) it was 116.3%; in that of `Cc1ncsc1CN1CC[C@H]2OCC[C@@]2(C(=O)N2CCOCC2)C1.O=C(O)C(F)(F)F`, 1.512%. For `COC(=O)C(C)N(Cc1cc(=O)n(C)c(=O)n1C)C1CC1` (stereo not given), the “Percent Effect” value is 5.049%. Take `O=C(c1ccccn1)N1CCC(Oc2cccnc2)CC1`: the “Percent Effect” value was -15.11%. `COc1cccc(-c2cccc(CN3C[C@@H]4CC[C@H](C3)N(C)C4=O)c2)c1`: the “Percent Effect” value is on record as 5.514%. `CCc1n[nH]c(C2CN(Cc3csc(COC)n3)CCO2)n1` (stereo not given): the “Percent Effect” value is listed as 0.7556%. In the case of `O=C(Cn1ccc(=O)[nH]c1=O)NCC1Cc2ccccc2O1` (stereo not given) it was 0.2234%.

Turning to `CN(CCNS(C)(=O)=O)C(=O)c1ccc(Cl)c(Cl)c1`, the “Percent Effect” value is 2.263%. On to `Cc1ccc(S(=O)(=O)NCc2cnn(C)c2)c(F)c1`, for which the “Percent Effect” value is 1.109%. As to `Cc1cc(SC(C)(C)C)ccc1NC(=O)CNC(N)=O`, the “Percent Effect” value is -8.144%. In the case of `CC(C)c1nccn1C(C)C(=O)NC1CCOCC1` (stereo not given) it was -4.368%; in that of `Cc1cc(NC(=O)CNC(C)(C)c2ccc3c(c2)OCCO3)no1`, -9.405%; in that of `COc1c(C2CCCN2Cc2nnc(C3CC3)o2)c(C)nn1C` (stereo not given), -22.17%. Take `Cc1ccc(OCCN(C)C(C)c2cccc(S(N)(=O)=O)c2)cc1` (stereo not given): the “Percent Effect” value came out at 121.8%. On to `COc1ccc(N2CCN(C(=O)COc3nccc(C)n3)CC2)cc1`, for which the “Percent Effect” value worked out at 79.4%.

For the compound `O=C(CCN1CCCCCC1c1ccco1)N1CCOCC1` (stereo not given), the “Percent Effect” value is 1.206%.

`[O-][S+](CCN1CCc2[nH]nc(C(F)(F)F)c2C1)c1ccccc1` (stereo not given): the “Percent Effect” value came to -3.726%. Take `O=C(NC1(c2nccs2)CCCC1)c1cc(C2CC2)[nH]n1`: the “Percent Effect” value is given as -18.19%. With `c1ccc2c(c1)CC(n1ccnc1-c1cc3n(n1)CCNC3)CO2` (stereo not given), the “Percent Effect” value was 0.8243%. For `CCCNC(=O)C1CCN(Cc2csc(C(C)(C)C)n2)CC1`, the “Percent Effect” value was -3.863%. On to `Cn1cc(CN2CCn3c(CNC(=O)c4cccn4C)cnc3C2)cn1.O=C(O)C(F)(F)F`, for which the “Percent Effect” value was -0.1323%.

For `O=c1cc(-c2cc(O)cc(CCC3CCCCN3)c2)cc[nH]1` (stereo not given), the “Percent Effect” value came to 29.58%.

As to `CCNc1cc2c(nn1)CCN(C(=O)CC1CCCCC1)C2`, the “Percent Effect” value is given as -4.667%. With `CN(C)C(=O)CSc1nnc(CCNC(=O)OC(C)(C)C)o1`, the “Percent Effect” value was found to be 15.65%. `CC(C)C(=O)Nc1ccc2c(c1)ncn2CC(=O)NCCN(C)C`: the “Percent Effect” value worked out at 87.82%. For `O=C(O)C(F)(F)F.O=C([C@H]1CC[C@@H]2[C@@H](CCN2Cc2ccsc2)O1)N1CCOCC1`, the “Percent Effect” value is -4.642%.

For the compound `COc1ccc(OC)c(C2CCN(C3CCOCC3)C2)c1` (stereo not given), the “Percent Effect” value was determined as 1.409%. With `NC1(C(=O)NCCC2CN(Cc3ccco3)CCO2)CCCC1` (stereo not given), the “Percent Effect” value is 117.7%. Turning to `Cc1n[nH]c(C)c1C1COCCN1C(=O)c1ccccc1` (stereo not given), the “Percent Effect” value is 5.535%. In the case of `O=C(c1ccc(F)cc1)N(CCCO)S(=O)(=O)c1cccs1`, the “Percent Effect” value was determined as 17.63%. Turning to `O=C1CO[C@@H]2CN(C(=O)CCc3ccccc3)C[C@H]2N1`, the “Percent Effect” value came out at -22.36%.

As to `Cc1sc2nc(C(F)(F)F)nc(N3CCC(NS(C)(=O)=O)CC3)c2c1C`, the “Percent Effect” value is reported as 11.4%. With `CN(Cc1csc(-c2ccccc2)n1)Cc1ncccc1C(=O)O` the figure was 4.154%. With `CNC(=O)c1cccc(CN2CCC(N(C)Cc3nnc(C)o3)C2)c1` (stereo not given) the figure was 0.9226%; with `CC(C)(C)NC(=O)c1cnc(C(C)(C)C)s1`, 6.371%.

With `CSCCC(=O)N1CCCC(n2ccnc2)C1` (stereo not given), the “Percent Effect” value was determined as 98.51%. As for `c1cnn(CCNCc2csc(-c3ccc4c(c3)OCO4)n2)c1`, the “Percent Effect” value was -13.49%.

Regarding `O=C(NCCn1nc2ccccn2c1=O)c1cc(C2CC2)[nH]n1`, the “Percent Effect” value is 7.505%.

Take `Cc1c(C(=O)NCC(C)(C)S(C)(=O)=O)cccc1-c1ccccn1`: the “Percent Effect” value stood at 90.41%. For `Cc1ccc(C(=O)NCCCNS(C)(=O)=O)cc1C`, the “Percent Effect” value is 117.8%. On to `CC(=O)Nc1c(C)noc1/C=C\c1ccc(C)c(S(=O)(=O)NC2CC2)c1`, for which the “Percent Effect” value is 113.9%. On to `O=C(c1ccccn1)N1C[C@@H]2CC[C@H](C1)N(C(=O)CCc1ccsc1)C2`, for which the “Percent Effect” value was -35.6%. Consider `CCOC(=O)N1CCC2(CC1)N=C(CCC(C)C)NC2=O`, for which the “Percent Effect” value is recorded as 0.1534%. `O=C(NCCc1ccncc1)c1ccc(N2CCOCC2)cc1`: the “Percent Effect” value was -6.093%. Take `CCOc1cccc(CNc2cncc(-n3cccn3)n2)c1`: the “Percent Effect” value is given as 10.28%.

With `CC(C)CN1C(=O)CC[C@]12CC[C@@H](NC(=O)NCc1cccnc1)CC2.O=C(O)C(F)(F)F`, the “Percent Effect” value is reported as 100.3%.

Regarding `CC(Sc1nc(N)cc(N)n1)c1nc(C(C)(C)C)no1` (stereo not given), the “Percent Effect” value was 6.059%. Consider `COCC(=O)N1CCCC(C(=O)N(C)CCCc2cnn(C)c2)C1` (stereo not given), for which the “Percent Effect” value is given as 14.99%.

As to `CCOCCCNC(=O)c1cn(CC)nc1C`, the “Percent Effect” value amounted to 9.774%. Consider `CN1CCCC(Cc2cncc(C(=O)NCC3CC3)c2)C1` (stereo not given), for which the “Percent Effect” value is -7.268%. With `N#Cc1cccc(Cl)c1NCCCc1nc(=O)[nH][nH]1` the figure was -19.22%; with `O=C(c1[nH]nc2c1CCCC2)N1CCC(OCCN2CCCCC2)C1` (stereo not given), 5.05%; with `Cc1nc2ccccc2n1Cc1cc(C(=O)N2C[C@@H](C)O[C@@H](C)C2)no1`, -14.98%. Regarding `Cc1c(CN2CCCC2c2cncc(CN3CCCC3)n2)cnn1C` (stereo not given), the “Percent Effect” value is 74.36%. `CC(=O)N1CCC(C)(c2cc(C(=O)NCC(C)(C)C)nc(C)n2)CC1`: the “Percent Effect” value was determined as 109.7%. For `Cc1ccc(C)n1-c1ccc(C(=O)NCCNc2ncccn2)cc1`, the “Percent Effect” value is recorded as 4.736%.

As for `CCN1CCN(C(=O)c2cc(C(=O)OC)nn2-c2ccccc2)CC1`, the “Percent Effect” value is listed as -11.35%. For `O=C(O)C(c1ccc2c(c1)OCO2)N1CCCC1` (stereo not given), the “Percent Effect” value was -31.26%.

Turning to `CCCc1nc(C)c(C(=O)NCCN2CCOCC2)s1`, the “Percent Effect” value was 118.3%. With `O=C(C1CC2(CCNCC2)CN1)N1CCN(c2cccc(Cl)c2Cl)CC1` (stereo not given) the figure was 3.67%; with `CCOCc1nc2c(c(N3CC=CC3)n1)CCN(CC1CC1)CC2`, -17.04%. For `CC(=O)c1ccc(NCc2cc3n(n2)CCCN(S(C)(=O)=O)C3)nc1`, the “Percent Effect” value is -0.5632%.

`Cc1nc(C(C)Nc2nc3c(s2)c(C)nn3C)n[nH]1` (stereo not given): the “Percent Effect” value worked out at 87.1%.

Turning to `c1cc(-c2ccc3c(c2)C2(CCNCC2)CC3)ccn1`, the “Percent Effect” value was -17.91%. Regarding `CC1(C)CC(N(Cc2ccncc2)Cc2cccnc2)CC(C)(C)N1.O=C(O)CC(O)(CC(=O)O)C(=O)O`, the “Percent Effect” value was 106.8%. As to `Cc1cnn(CC2CCCN2Cc2nnc(C)o2)c1` (stereo not given), the “Percent Effect” value was found to be 108.8%.

`CN(Cc1ccc(Cl)cc1)C(=O)Nc1cnn(CC(N)=O)c1`: the “Percent Effect” value is listed as 3.306%.

With `COCCCC1(CO)CCCN(C(=O)c2cnc3c(c2)CCCC3)C1` (stereo not given), the “Percent Effect” value is listed as -5.76%. In the case of `OCCN(Cc1cccnc1)c1ccc(Cl)cn1`, the “Percent Effect” value came out at -7.592%. For `C[C@@H]1CN(c2ccc(Cl)cn2)C[C@]1(C)O`, the “Percent Effect” value amounted to 110.4%. As for `CN(c1ccc(C#N)cn1)C1CCCN(Cc2noc(C3CC3)n2)C1` (stereo not given), the “Percent Effect” value is on record as 3.102%. With `Cc1csc(CNCC2CCCN(C(=O)OC(C)(C)C)C2)n1` (stereo not given), the “Percent Effect” value was 11.13%. Turning to `Cc1cc(-c2nn(C)c(Cl)c2CN2CCCCC(N)C2)no1` (stereo not given), the “Percent Effect” value was -8.809%. In the case of `COc1ccc(Cl)cc1CCNC(=O)N(C)CC1CCOC1` (stereo not given) it was 11.56%; in that of `COc1nn(C)cc1C(=O)N1CCC(C)CC1`, 127.9%; in that of `CS(=O)(=O)NCc1n[nH]c2c1CCN(C(=O)c1ccsc1)C2`, -6.349%. Consider `Cc1cc(C)cc(N2CCN(C(=O)C3CN(C)C(=O)N3)CC2=O)c1` (stereo not given), for which the “Percent Effect” value was 83.41%.

Consider `CC(C)(C)Cc1noc2ncc(C(=O)N3CCSCC3)cc12`, for which the “Percent Effect” value came out at -2.131%. In the case of `Cc1cc2c(=O)n3c(nc2s1)CCN(Cc1cnn(C)c1C)CC3.Cl`, the “Percent Effect” value was found to be -7.845%. In the case of `Cc1cc(=O)[nH]c(NCCNC(=O)CN2CCCCCC2)n1` it was 0.3352%. As for `COCC(=O)NC(Cc1cc(N(C)C)nc(C2CC2)n1)c1ccccc1` (stereo not given), the “Percent Effect” value was 113.9%. Take `CN(Cc1ccsc1)C(=O)c1cccc(S(=O)(=O)NCC2CCCO2)c1` (stereo not given): the “Percent Effect” value amounted to 104.2%. As to `COC(=O)CC1CN(Cc2c(Cl)ccc3cccnc23)CCO1` (stereo not given), the “Percent Effect” value is listed as -2.588%. On to `COCC1c2nnn(C)c2CCN1C(=O)c1ccc(OC)c(F)c1` (stereo not given), for which the “Percent Effect” value is recorded as 111.1%. `CC(=O)Nc1ccc(Oc2ccc3c(c2)OCO3)nc1`: the “Percent Effect” value was determined as 99.6%. With `O=C(Nc1cccc(-c2cscn2)c1)N1CCC2(CC1)CC(O)CO2` (stereo not given), the “Percent Effect” value was -8.053%. `CN(C)CC1(O)CCN(C(=O)Cc2ccc3c(c2)CCCC3)C1` (stereo not given): the “Percent Effect” value was 97.61%. Regarding `COC1COC2(CCN(S(=O)(=O)c3ccc(F)cc3)CC2)C1` (stereo not given), the “Percent Effect” value is recorded as -4.083%. Consider `Cc1noc(C)c1CN1CCn2cc(CNC(=O)C3CCC3)nc2C1.O=C(O)C(F)(F)F`, for which the “Percent Effect” value was -7.774%.

Regarding `CC(C)c1nnc2n1CCN(C(=O)c1ccnc(N(C)C)c1)C2`, the “Percent Effect” value was -1.642%.

As for `COc1cccc(CN2CCCC(Cn3nc(C)nc3C)C2)c1` (stereo not given), the “Percent Effect” value is reported as 103.7%. Take `Cc1ccc(CN(C)C(=O)CN2CCCCC2Cn2cncn2)cc1` (stereo not given): the “Percent Effect” value was found to be -11.49%. As for `CS(=O)(=O)N1Cc2nccn2CC(CN2CCCC2=O)C1` (stereo not given), the “Percent Effect” value is -14.04%. As to `CC(=O)N1CCC(NC(=O)NCCCc2cn[nH]c2C)CC1`, the “Percent Effect” value is given as -4.714%.

As to `O=C(CNc1cc(-c2ccccc2)nc2ccnn12)NC1CC1`, the “Percent Effect” value is -3.438%. As for `COCC1CN(S(=O)(=O)N(C)C)Cc2cnn(CC3CCCC3)c21.O=C(O)C(F)(F)F` (stereo not given), the “Percent Effect” value is recorded as -5.811%.

Take `CS(=O)(=O)NCC1OCCc2cn(CC3CC3)nc21` (stereo not given): the “Percent Effect” value was determined as -2.199%.

The values above are taken from ChEMBL document CHEMBL3988442, “University of Dundee, Small-Polar-MMV Screening Library” (2021).
